# Laboratory results taken from PubChem BioAssay (NCI).
# Compounds without any hit were thinned out: in the full panel of roughly 83,000, 20% have a hit.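 For each line, cells grew in 96-well plates with the test compound present at a single concentration for 48 hours.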 Unmarked numbers belong to inactive results. Activity calls are given as the source filed them.
# Test system: KM12 colon
# Test: NCI-60 one-dose screen, 48 h (100 = growth as untreated, 0 = no growth, -100 = all killed)
# Settings: 10 µM unless noted
# Description: Growth inhibition of the KM12 human tumor cell line is measured as a screen for anti-cancer activity. Cells are grown in 96 well plates and exposed to the test compound for 48 hours. Compounds are tested at a single concentration, which is 10^-5 M for most compounds. The reported endpoint is percent growth (GI% or GIPRCNT), where numbers from 0 - 100% represent growth inhibition, and numbers from -100% - 0 represent cell death. For example, a value of 40 represents 60% growth inhibition. A value of 0 means no net growth occurred over the course of the experiment. A value of -40 indicates 40% of cells at the beginning of the experiment died by the end of the experiment. A value of -100 means all cells are dead at the end of the experiment.
# NCI-60 Human Tumor Cell Lines Screen was performed using the standard one-dose NCI protocol, which is described in more detail at https://dtp.cancer.gov/discovery_development/nci-60/default.htm.
# Compounds with GIPRCNT values below 10 were considered active. Activity score was based on GIPRCNT using the following formula: […]
# Score is 0 for GIPRCNT values of 100 or above, 50 for GIPRCNT values of 0, and 100 for GIPRCNT values of -100.
row,SMILES,growth
1,Nc1ccc2c(c1)/C(=N/O)c1cc([N+](=O)[O-])ccc1-2,64.8%
2,Nc1ccccc1-c1ccc([N+](=O)[O-])cc1,24.1%
3,S=C(c1ccccc1)N1CCN(c2cccc(Cl)c2)CC1,92.5%
4,Cc1nn(-c2ccccc2)c2ncc3c(c12)C(=O)N(Cc1ccccc1)C3=O,85.8%
5,Cc1nn(-c2ccccc2)c(Cl)c1C(CC(=O)c1ccc(Cl)cc1)CC(=O)c1ccc(Cl)cc1,86.1%
6,C/C(=C\CCc1ccsc1)CC/C=C(\C)CCCN1CCN(CCO)CC1,27.1%
7,CCCCn1c(Cc2ccc(Cl)cc2)nc2cc(OC)c(OC)cc2c1=O,76.1%
8,CCCOc1ccc2c(c1)CC[C@@H]1[C@@H]2CC[C@@]2(C)[C@H]1CC[C@]2(C)O,35.6%
9,O=C1Cc2cc(CCN3CCN(CCOCCO)CC3)c(Cl)cc2N1Cc1ccc(-c2ccccc2-c2nn[nH]n2)cc1,85.2%
10,COc1cccc2c1O/C(=C\c1c([N+](=O)[O-])ncn1C)C2=O,105%
11,Clc1ccc([C@@H]2C[C@@H]3Cc4cc(Br)c5ccccc5c4N2O3)c(Cl)c1,66.7%
12,Cc1ccc(C(O)C2=CC(=O)c3ccccc3C2=O)cc1 (stereo not given),96%
13,COc1cc(/C=C/c2nnc(-c3cc(-c4ccccc4)n[nH]3)o2)cc(OC)c1OC,103%
14,Nc1nc(SCc2ccccc2Cl)c(-c2ccccc2)c(SCc2ccccc2Cl)n1,85.7%
15,O=C1C2C3C=CC(O3)C2C(=O)N1Nc1ccccc1 (stereo not given),115%
16,O=C1Nc2ccc(F)cc2/C1=C/c1nc(-c2ccc(F)cc2)n2ccccc12,87.6%
17,O=C1/C(=C/c2ccc([N+](=O)[O-])s2)Oc2ccc(Br)cc21,-51.3% (active)
18,NC(N)=NN=c1c(=O)c2ccccc2c1=O,73.8%
19,COc1ccc(-c2cc(Cc3cccs3)c(=O)n(Cn3cncn3)n2)cc1,108%
20,CSc1ncc2ncn(C3OC(CO)C(O)C3O)c2n1 (stereo not given),113%

row,SMILES,growth
1,c1cnc2n[nH]c(Nc3ncnc4c3sc3ncccc34)c2c1,103%
2,COc1cc(/C=C/C(=O)Nc2ccc3c(c2)/C(=C\c2cccn2C)C(=O)N3)cc(OC)c1OC,33.8%
3,Nc1ccc(S(=O)(=O)Nc2ncccn2)cc1,108%
4,C[N+]1(CCC[N+]2(C)C[C@@H]3[C@H](C2)[C@@H]2C=C[C@H]3C2)CCOCC1 (stereo not given in full),108%
5,Cc1cc(C)n(C(=O)c2nn(-c3ccc(Cl)cc3)cc2O)n1,36.3%
6,O=C(CCc1nnc(Cn2ccnc2)o1)c1nc2ccccc2[nH]1,111%
7,O=C(Nc1ccc(Nc2ccncc2)cc1)c1ccc(Nc2ccnc3ccc([N+](=O)[O-])cc23)cc1[N+](=O)[O-],2.06% (active)
8,NC(=O)N/N=C/c1ccc(Br)o1,108%
9,CN(C(=O)c1ccccc1)N(C)C(=O)c1ccccc1,113%
10,O=C(Nc1nc(-c2ccccc2)cs1)c1cc(O)c(O)c(O)c1,64.7%
11,[O-]/[N+](=C\C=C\c1ccccc1)c1ccccc1,100%
12,Clc1ccccc1[C@@H]1C[C@@H]2Cc3cc(Br)c4ccccc4c3N1O2,33.5%
13,O=C(C=C=Nc1ccccc1)C(=O)N=C=Cc1ccccc1,81.5%
14,N#Cc1cccc(/C=C(/C(=O)c2ccccc2)c2ccccc2)c1,22.3%
15,COc1ccc(OC)c(/C=C/c2nc(=S)n(-c3ccc(Cl)cc3)[nH]2)c1,40.9%
16,COc1ccc(/C=N/NC(=O)c2ccc(S(C)(=O)=O)cc2)cc1OC,95.8%
17,CCC(CC)NCCCCCNc1cc(OC)cc2cccnc12,98.6%
18,C=C(C)[C@H]1CC/C(C)=C/CC[C@]2(C)O[C@H]2CC/C(C=O)=C\C1O (stereo not given in full),114%
19,COc1c(O)cc2oc3cc(O)c(CC=C(C)C)c(O)c3c(=O)c2c1C/C=C(\C)CCC=C(C)C,25%
20,Oc1ccccc1C=Nc1ccccc1N=Cc1ccccc1O.[Cu+2],44.6%
